PubChem BioAssay AID488835 (Broad Institute, 2010)
About 140 (10%) of roughly 1,400 compounds were called active.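 How the source made its calls: active means Half-maximal inhibitory dose from the fit at or below ten times the top valid tested dose; inconclusive means Invalid fit, or flat curve showing 30 to 70% inhibition; inactive means the rest.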 The list is a sample of the results. Measured potencies and affinities stand elsewhere.

target: Lysine-specific demethylase 4C (Homo sapiens) (UniProt Q9H3R0); experiment: inhibition of JMJD2C H3K9me3 demethylation – biochemical, DELFIA europium, cherry-picked samples, dose response (AID 488835); conditions: GST-JMJD2C(1-420); series mostly up to 6 µM; activity change, negative = inhibition: at the top concentration;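 further: signal is the H3K9me2 demethylation product detected by a dimethyl-specific antibody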
Sequence (Q9H3R0 1-420 limits assumed): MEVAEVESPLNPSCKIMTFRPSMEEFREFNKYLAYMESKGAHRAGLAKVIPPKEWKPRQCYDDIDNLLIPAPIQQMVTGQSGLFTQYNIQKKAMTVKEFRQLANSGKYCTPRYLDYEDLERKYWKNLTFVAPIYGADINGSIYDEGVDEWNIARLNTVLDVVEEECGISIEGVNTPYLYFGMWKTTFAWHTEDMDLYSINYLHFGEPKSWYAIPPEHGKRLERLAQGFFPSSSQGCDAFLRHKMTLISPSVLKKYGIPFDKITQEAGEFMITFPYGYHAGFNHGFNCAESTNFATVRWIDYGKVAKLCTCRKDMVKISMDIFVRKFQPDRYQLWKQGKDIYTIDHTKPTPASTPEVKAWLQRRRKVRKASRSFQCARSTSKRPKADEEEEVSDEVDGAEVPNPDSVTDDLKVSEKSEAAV

Activity change, negative = inhibition, inactive:
COc1ccc(S(=O)(=O)Nc2ccc3c(c2)C(=O)N([C@H](C)CO)C[C@H](C)[C@H](CN(C)Cc2ccc(C(=O)O)cc2)O3)cc1 8.66%
Cc1noc(C)c1NC(=O)N(C)C[C@H]1Oc2ccc(NC(=O)Cn3cnnn3)cc2C(=O)N([C@H](C)CO)C[C@@H]1C 4.99%
Oc1cc(O)cc(/C=C/c2ccc(O)c(O)c2)c1 -12.8%
CC(=O)OCC1OC(OC2C[C@]3(C)C(CC(O)C4C([C@](C)(CCC=C(C)C)OC5OC(CO)C(O)C(O)C5O)CC[C@]43C)[C@@]3(C)CCC(O)C(C)(C)C23)C(O[C@@H]2OC(C)C(O)C(O)C2O)C(O)C1O (stereo partly drawn) 5.45%
N=C1C(c2nc3ccccc3s2)=C(O)CN1Cc1ccccc1 -5.43%
Nc1ccc2oc(-c3ccccn3)nc2c1 1.06%
CN(C(=O)c1ccccn1)c1nnc(-c2ccccn2)s1 4.97%
O=C(N/N=C/c1nn(-c2ccccc2)cc1-c1ccccc1)c1ccncc1 0.372%
CCCC(=O)Nc1ccc(C(=O)NCC2CCCO2)cc1 (stereo not drawn) 3.13%
CS(=O)(=O)N(CCc1ccccc1)CC(=O)NCC1CCCO1 (stereo not drawn) 4.93%
Cc1cc(C)n(-c2nnc(C)n2/N=C/c2ccco2)n1 -0.704%
O=C(O)c1cc2cc(Cl)ccc2oc1=O -0.508%
O=C(CSc1nc2ccccc2c(=O)n1Cc1ccccc1)NCc1ccco1 -2.03%
CCOC(=O)Cn1c(=O)cnc2ccccc21 5.57%
O=[N+]([O-])c1ccccc1/C=C/C=N/n1c(-c2ccc(Cl)cc2)n[nH]c1=S -7.26%
CC(C)(C)n1ncc2c(=O)n(Cc3ccccc3Br)cnc21 -1.56%
CCN(CC)c1ccc(C(=O)OCC(=O)N2CCCC2)cc1 8.43%
O=C(OCC(=O)N1CCCC1)c1ccc(S(=O)(=O)Nc2ccccc2)cc1 -1.48%
C[C@H](CO)N1C[C@H](C)[C@@H](CN(C)C(=O)NC2CCCCC2)Oc2c(NC(=O)c3ccncc3)cccc2C1=O -0.139%
CCC(=O)N1c2ccc(S(=O)(=O)CCC(=O)NCCC3=CCCCC3)cc2CC1C (stereo not drawn) -5.61%
Brc1ccc(-c2csc(N3CCc4ccccc4C3)n2)cc1 -8.29%
COc1ccc(-n2c(C)cc(/C=N/Nc3nnc(C)n3N)c2C)cc1 -7.05%
O=C(N/N=C/c1ccc([N+](=O)[O-])o1)c1cn(-c2ccccc2)nc1-c1ccc(F)cc1 -0.632%
Cc1cccc(C)c1NC(=S)NN(Cc1ccccc1)c1ccccc1 9.61%
CCN(CC)CCCOc1ccc(C)cc1Br -1.23%
O=C(C1CCC1)N(CCc1ccccc1)Cc1nc2ccccc2c(=O)[nH]1 2.65%
COc1ccc(NC(=S)N2CCC(C(=O)N3CCCCCC3)CC2)cc1 6.3%
O=C(Nc1ccc(Cl)cc1)N1CCN(c2ccccc2)CC1 5.66%
COc1ccc(C(C(C(=O)c2ccco2)N2CCOCC2)N2CCOCC2)cc1 (stereo not drawn) 5.71%
CCN1C(=O)C(C(=O)Nc2ccc(OC)cc2)C2CC1(C)Oc1ccccc12 (stereo not drawn) 4.42%
COc1ccc(CC(=O)Nc2ccc(S(=O)(=O)N(C)C)cc2)cc1OC 2.27%
Cc1onc(-c2c(F)cccc2Cl)c1C(=O)N1CCN(S(C)(=O)=O)CC1 12.7%
N/C(=N\OC(=O)COc1cc(Cl)c(Cl)cc1Cl)c1ccncc1 -1.87%
C=CCNC(=S)Nc1ccc(N2CCOCC2)c(S(=O)(=O)Nc2ccccc2Cl)c1 3.98%
CN(C)S(=O)(=O)c1cccc(NC(=S)NCc2ccc3c(c2)OCO3)c1 1.74%
COc1ccc(S(=O)(=O)N2CCC(C(=O)N3CCc4ccccc4C3)CC2)cc1 4.71%
O=C(NCc1cccc(F)c1)C1CCN(S(=O)(=O)Cc2ccccc2)CC1 -2.41%
COc1ccc(C2CC(=O)C=C(NNS(=O)(=O)c3ccc(C)cc3)C2)cc1 (stereo not drawn) 0.334%
COCCn1nnnc1C(C(C)C)N1CCCC(C)C1 (stereo not drawn) -1.09%
COc1ccc(NS(=O)(=O)c2cccc(C(=O)OCC(=O)Nc3cc(C)on3)c2)cc1 2.59%
CCc1ccc(S(=O)(=O)Nc2nnc(N)s2)cc1 6.79%
O=C(NCCNc1ccc([N+](=O)[O-])cc1C(F)(F)F)c1ccccc1 5.47%
COC(=O)COc1ccc(S(=O)(=O)N2CCOCC2)cc1C 5.36%
COc1ccccc1C(c1nnnn1Cc1ccccc1)N1CCN(C2CCCC2)CC1 (stereo not drawn) -4.86%
C/C=C(\C)c1nnc(NC(=O)C(C)C)s1 9.8%
CCOC(=O)N1CCN(C(=S)NC(=O)c2ccc(F)cc2)CC1 -2.89%
COc1ccc(-c2nn(-c3ccccc3)cc2CNC(C)Cn2cncn2)c(F)c1 (stereo not drawn) -4.46%
CCOc1ccc(N2CC(C(=O)Nc3nnc(Cc4ccc(OC)cc4)s3)CC2=O)cc1 (stereo not drawn) 4.76%
CCCCN1CC[C@H]2C=CC[C@@H](C(=O)Nc3ccc(OC)cc3)[C@H]2C1=O 8.42%
O=S(=O)(Nc1ccccc1)c1ccc(NS(=O)(=O)c2c(F)cccc2F)cc1 -0.423%
C[C@H](CO)N1C[C@H](C)[C@@H](CN(C)C(=O)Nc2ccc(C(F)(F)F)cc2)Oc2c(NC(=O)Nc3ccc4c(c3)OCO4)cccc2C1=O 3.68%
COc1cc(/C=N/N2C(=O)C3C4c5ccccc5C(c5ccccc54)C3C2=O)ccc1O (stereo not drawn) -0.389%
COc1ccc(/C=N/Nc2ncnc(Cl)c2N)cc1OC -1.24%
COc1cc(/C=N/Nc2ccccc2)ccc1OC(=O)c1cccs1 -0.0417%
O=C(O)CCCC(=O)Nc1ccc(C(=O)NCc2cccnc2)cc1 3.5%
N#CCN1CCC(c2cc(-c3ccco3)n[nH]2)CC1 -1.55% [at 1.6 µM]
CS(=O)(=O)N(CC(=O)O)c1cc(Cl)cc(Cl)c1 -2.49%
COc1ccc(N2CCN(C(=O)CSc3nnc(-c4ccco4)n3C)CC2)cc1 4.94%
C[C@H](CO)N1C[C@H](C)[C@@H](CN(C)C(=O)Nc2ccccc2)Oc2c(NC(=O)c3ccncc3)cccc2C1=O 5.62%
Cc1cccc2sc(NNC(=O)c3cc(=O)c4ccccc4o3)nc12 -7.12%
CN1N=C(C(F)(F)F)CC1=O -2.45%
CSC1=NCCN1C(=O)c1cccc(C(F)(F)F)c1 -2.7%
Cn1c(=O)c(-c2ccccc2)nn2c3ccccc3nc12 7.46%
Cc1ccc(Nc2c(-c3ccccn3)nc3cc(C)ccn23)cc1 6.6%
CCOC(=O)N1CCC2(CC1)C(C#N)=C(N)OC1=C2C(=O)CC(C)(C)C1 4.68%
C[C@H](CO)N1C[C@H](C)[C@@H](CN(C)Cc2ccc(C(=O)O)cc2)Oc2c(NC(=O)c3ccncc3)cccc2C1=O 7.09%
O=C(O)Cn1cc(/C=C2/SC(=O)N(CC(=O)N3CCCCCC3)C2=O)c2ccccc21 2.27%
O=C(O)CCC(=O)Nc1nc2nc(-c3ccccc3)cc(-c3ccccc3)n2n1 0.643%
CCN(C[C@H]1N[C@@](C)(C(=O)OC)[C@H]2C(=O)N(Cc3ccccc3)C(=O)[C@@H]12)C(=O)Nc1ccc(F)cc1 -4.19%
Cc1cc(N2C(=O)C(=O)/C(=C(/O)c3ccc(F)cc3)C2c2cccc(Br)c2)no1 (stereo not drawn) 2.06%
COc1cccc(/C=C/C(=O)NCCc2ccc(OC)c(OC)c2)c1 -4.6%
CCc1ccc(-c2cc(C)no2)cc1S(=O)(=O)NCCc1ccc(OC)c(OC)c1 7.44%
Cc1ccccc1NS(=O)(=O)c1ccc(C(=O)NCC(c2ccco2)N(C)C)cc1 (stereo not drawn) -0.352%
COc1ccccc1/C=C/C(=O)Nc1ccc(N2CCOCC2)cc1 4.57%
Cc1cc(C)c2cc(C#N)c(SCC(=O)Nc3ccc4c(c3)OCO4)nc2c1 5.59%
O=C(/C=C\Nc1ccc(Cl)cn1)c1ccc(Br)cc1 -7.96%
CCCNC1=C(N(C(C)=O)c2cccc(F)c2)C(=O)c2ccccc2C1=O 3.34%
C#CCOCCOCCOCCNc1nc(N2CCN(C(=O)[C@H](CCC(=O)O)n3cc(CN)nn3)CC2)nc(N2CCN(C(=O)[C@H](CCCN=C(N)N)n3cc(C(N)[C@@H](C)CC)nn3)CC2)n1 (stereo partly drawn) 76.7%
C#CCOCCOCCOCCNc1nc(N2CCOCC2)nc(N2CCN(C(=O)[C@H](CCCN=C(N)N)n3cc(C(N)[C@@H](C)CC)nn3)CC2)n1 (stereo partly drawn) 5.28%
C#CCOCCOCCOCCNc1nc(N2CCN(C(=O)[C@H](CCCN=C(N)N)n3cc(C(N)[C@H](C)CC)nn3)CC2)nc(N2CCN(C(=O)[C@H](CC(N)=O)n3cc(C(N)[C@@H](C)CC)nn3)CC2)n1 (stereo partly drawn) -2.68%
C#CCOCCOCCOCCNc1nc(N2CCN(C(=O)[C@H](CCCN=C(N)N)n3cc(C(N)[C@@H](C)CC)nn3)CC2)nc(N2CCN(C(=O)[C@H](CCC(=O)O)n3cc([C@@H](N)[C@H](C)CC)nn3)CC2)n1 (stereo partly drawn) 4.63%
Oc1cc2ccccc2cc1-c1nnc2n1-c1ccccc1SC2 -2.47%
CC(=O)Nc1sc2c(c1CN1CCN(C)CC1)CCCC2 6.9%
COc1ccc(S(=O)(=O)N2CC(O)CC2C(=O)OCc2nc3sc(C)c(C)c3c(=O)[nH]2)cc1 (stereo not drawn) 1.48%
CC1CCN(C(=O)CSc2nnc(CNC(=O)c3c(F)cccc3F)o2)CC1 6.12%
CNC(=O)c1sccc1-n1cccc1 9.03%
CCOC(=O)C1(C)NC(c2cccs2)C2C(=O)N(c3ccc(OC)cc3)C(=O)C21 (stereo not drawn) 3.9%
Cc1ccccc1CNc1nnnn1C 5.25%
O=C(N/N=C/c1ccc(O)cc1)c1cncc(Br)c1 4.32%
Oc1ccc(Br)cc1/C=N/Nc1nc(N2CCCCC2)nc(N2CCOCC2)n1 12.4%
CN1CCC[C@H]1CCNC(=O)c1c(-c2ccsc2)sc2ccccc12 0.336%
Cn1c(=O)c2[nH]c(N3CCN(c4cccc(O)c4)CC3)nc2n(C)c1=O 2.66%
CC(OC(=O)CN1C(=O)COc2ccccc21)C(=O)NCc1ccc(F)cc1 (stereo not drawn) 15.5%
Cc1ccc(C(C)C)c(Oc2nnnn2-c2ccccc2)c1 0.65%
O=C(c1cc2c(s1)CCC2)N1C(=O)c2ccccc2S1(=O)=O 2.58%
O=C(Cn1cncn1)NCc1cc(F)ccc1F 2.09%
C[C@H](CO)N1C[C@H](C)[C@@H](CN(C)CC2CCCCC2)Oc2c(NC(=O)C3CC3)cccc2C1=O 4.66%
C[C@H]1CN([C@@H](C)CO)C(=O)c2cccc(NC(=O)C3CC3)c2O[C@H]1CN(C)Cc1ccncc1 1.11%
